TEAD-YAP inh – TEAD-YAP interaction inhibition, primary screen, TEAD-YAP interaction inhibitor project, luminescence, HEK-TIYL cells; hit rate 1.4% among 640,000; TEAD-Gal4/YAP UAS-luciferase luminescence; AID 1259422, 2018; inhibition, % at 9.12 µM; in the data active means inhibition above about 32%;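 further: 0% = median of test compound wells and 100% = reference inhibitor wells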
GPR151 ag – activators of human GPR151, primary screen, cell-based, PathHunter beta-arrestin, luminescence | G-protein coupled receptor 151 (Homo sapiens), Q8TDV0 | PathHunter beta-arrestin GPR151 cells | activation, % at 11.2 µM | hit rate 1% among 650,000; in the data active means activation above about 4.9%;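 further: 0% = median of compound wells and 100% = cells with positive control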
MITF inh – MITF inhibitors, primary screen, biochemical, AlphaScreen, human | AlphaScreen MITF homodimerization, bead proximity signal | inhibition, % at 2.6 µM | hit rate 0.91% among 650,000 | AID 1259374, 2018; in the data active means inhibition above about 50%;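 further: 0% = vehicle wells with protein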
FBW7 act – FBW7 E3 ligase activators, primary screen, biochemical, AlphaScreen, human; F-box/WD repeat-containing protein 7 (Homo sapiens), Q969H0; AlphaScreen FBW7–phospho-cyclin E peptide binding, activator screen; normalized activity (activation), % at 26.1 µM; hit rate 0.13% among 650,000; AID 1259310, 2017; in the data active means normalized activity above about 1.9%;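 further: purified mutant Fbw7 with reduced substrate affinity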
Target sequence (Q969H0 whole entry, looked up): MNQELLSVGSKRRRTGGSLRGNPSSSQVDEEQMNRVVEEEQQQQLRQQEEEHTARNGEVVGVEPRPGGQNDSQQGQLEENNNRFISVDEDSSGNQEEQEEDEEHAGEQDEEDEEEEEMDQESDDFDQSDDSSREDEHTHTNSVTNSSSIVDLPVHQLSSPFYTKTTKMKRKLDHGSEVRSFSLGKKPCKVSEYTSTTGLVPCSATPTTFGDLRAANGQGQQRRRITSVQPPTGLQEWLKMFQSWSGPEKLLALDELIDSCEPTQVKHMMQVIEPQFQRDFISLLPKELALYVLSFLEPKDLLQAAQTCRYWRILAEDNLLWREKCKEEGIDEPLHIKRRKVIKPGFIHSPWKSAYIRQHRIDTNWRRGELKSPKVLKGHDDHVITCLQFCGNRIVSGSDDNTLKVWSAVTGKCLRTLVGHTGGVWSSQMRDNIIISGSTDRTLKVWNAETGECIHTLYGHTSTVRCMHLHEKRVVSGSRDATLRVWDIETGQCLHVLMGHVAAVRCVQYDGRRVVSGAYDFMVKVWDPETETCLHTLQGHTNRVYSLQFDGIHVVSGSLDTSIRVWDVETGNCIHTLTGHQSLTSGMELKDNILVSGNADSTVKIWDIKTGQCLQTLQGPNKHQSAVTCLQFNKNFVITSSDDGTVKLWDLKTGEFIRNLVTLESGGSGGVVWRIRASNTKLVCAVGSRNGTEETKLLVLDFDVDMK
MITF confirm – MITF inhibitors, retest of hits, confirmation, biochemical, AlphaScreen, triplicate. shares compounds with MITF inh. AlphaScreen MITF homodimerization, biotin/His-MITF beads. inhibition, % at 2.6 µM. hit rate 16% among 4,700. AID 1259372, 2018;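 active means inhibition above a cutoff derived from the DMSO control wells, cut at about 28% in these data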;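 further: 0% = MITF dimer wells with DMSO only; inhibitors lower the bead chemiluminescence by keeping MITF from dimerizing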
AlphaScreen intf2 – AlphaScreen optical interference compounds, counter-screen for MITF inhibitor project, biochemical, triplicate; shares compounds with MITF inh; AID 1259376, 2018; inhibition, % at 2.6 µM; LysRS AlphaScreen counterscreen, signal interference; hit rate 7.6% among 4,700;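 active means inhibition above a cutoff derived from the DMSO control wells, cut at about 30% in these data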
Starred values were filed as active, the others as inactive; . = no result given. Hits are enriched below; roughly 3.5% of the tested compounds scored in any of these assays.

SMILES	TEAD-YAP inh	GPR151 ag	MITF inh	FBW7 act	MITF confirm	AlphaScreen intf2
CC(NC(=O)CCc1nnc(CCC2CCCCC2)o1)c1ccncn1 (stereo not given)	-7.2	-0.3	73.6*	0.2	-0.8	9.1
COc1ccc(CN2CCN(Cc3ccccc3Br)CC2)c(OC)c1OC	-6.3	-1.0	80.9*	-0.1	18.5	8.0
CCOC(=O)c1c(C)oc2ccc(NS(=O)(=O)c3ccc(Cl)cc3)cc12	10.7	0.4	2.9	0.0	.	.
OCCN1CCN(c2cc(-c3ccccc3)c3ccccc3n2)CC1	1.7	-1.4	76.0*	0.0	5.6	10.5
O=C(CNCCCN1CCOCC1)Nc1ccccc1N1CCCCCC1	1.3	0.6	70.6*	-0.2	5.5	16.4
Clc1ccc(CN2CCN(Cc3ccco3)CC2)cc1	-7.7	0.5	86.0*	-0.3	12.9	12.4
O=C(CCc1ccccc1)NC(=S)Nc1ccc2c(c1)C(=O)OC2	4.9	0.3	80.2*	0.1	7.0	11.0
CCC(=O)N1CCc2[nH]c3ccccc3c2C1	-4.4	-2.0	1.0	0.4	.	.
CCOC(=O)CN(C)Cc1ccccc1Br	11.9	-0.6	58.7*	-0.1	-16.2	-4.0
COc1ccc2c(c1)CC(c1nc(Nc3cn[nH]c3)c3ccccc3n1)CO2 (stereo not given)	-11.1	0.7	6.9	0.0	.	.
N#Cc1c(-c2ccc(Br)cc2)cc(C2CC2)nc1SCC(=O)c1ccccc1	-3.7	-0.4	66.4*	-0.2	-7.1	15.7
CCOC(=O)c1c(N)nn2c3ccccc3n(C)c12	-24.4	0.9	63.8*	0.0	10.6	17.7
FC(F)(F)c1ccccc1CN1CCN(Cc2ccncc2)CC1	3.8	0.7	71.1*	0.2	-0.7	-3.8
CC(C)NC(=O)C1CCN(Cc2cccc(Cl)c2Cl)CC1	7.1	1.1	53.5*	0.4	-21.1	-0.9
CC(C(=O)N1CCCCC1)N(C)CC(=O)Nc1ccc(F)c(F)c1F (stereo not given)	5.7	0.0	68.7*	-0.1	9.1	14.3
COc1ccc(C2CC(=O)C3=C(C2)NC(C)=C(C(=O)OC(C)C)C3c2ccccc2OC)cc1OC (stereo not given)	0.5	-1.0	14.2	0.6	.	.
CN(C)C(CNCC(=O)NC(=O)Nc1ccc2c(c1)OCCO2)c1ccccc1 (stereo not given)	54.6*	0.0	79.4*	-0.2	3.3	1.7
COc1ccc(CN2CCN(Cc3ccc(C(F)(F)F)cc3)CC2)c(OC)c1OC	1.0	-0.7	78.0*	-0.1	10.4	13.5
CC(C)CCN1NC2(CCCCC2)NC1=S	-6.0	-1.2	65.3*	0.5	2.8	14.6
Cc1cccc(C)c1NC(=O)CNCCN1CCOCC1	0.7	-1.3	92.3*	0.4	-12.2	-4.8
O=C(NC1CCN(S(=O)(=O)c2ccc(F)cc2)CC1)c1ccco1	-1.1	-0.3	-11.7	0.1	.	.
Cc1ccc(-c2[nH]nc3c2C(c2cccc(C(F)(F)F)c2)C(C#N)=C(N)O3)cc1 (stereo not given)	5.6	1.6	16.8	-0.1	.	.
Cc1ccccc1CSCC(=O)NCC(C)C	-6.0	-1.2	13.8	0.5	.	.
CC1CCCCN1c1ncccc1C(=O)N1CCCC1 (stereo not given)	2.7	-1.1	10.1	0.3	.	.
CC1CC(C)CN(C(=O)c2ccc(NCc3cccs3)c(S(=O)(=O)Nc3cc(F)ccc3F)c2)C1 (stereo not given)	-8.0	3.4	4.8	0.0	.	.
SMILES	TEAD-YAP inh	GPR151 ag	MITF inh	FBW7 act	MITF confirm	AlphaScreen intf2
Clc1cccc(N2CCN(Cc3ccco3)CC2)c1	-13.0	-0.7	21.9	0.1	.	.
COc1ccc(C2CC(=O)C=C(Nc3cc(C)ccc3O)C2)cc1 (stereo not given)	3.0	-0.8	-3.6	-0.1	.	.
Cc1ccccc1C(=O)Nc1ccc2c(c1)C(=O)NCCO2	-4.1	0.3	50.9*	0.1	-5.2	-5.3
COc1ccc(CCc2nnc(CCC(=O)NCc3cc4cc(Cl)ccc4[nH]3)o2)cc1	-11.6	2.1	-1.0	0.0	.	.
CCN(CC)c1nc(C)nc2sc(C(=O)N3CCCC(C)C3)c(C)c12 (stereo not given)	-13.1	0.8	-0.6	0.0	.	.
Cc1cccc(N=c2c([N+](=O)[O-])nn(-c3ccc(Cl)cc3)n2O)c1	10.2	-1.2	78.0*	-0.4	8.5	9.5
CCc1cccc(C)c1NC(=S)N(Cc1cccc(Br)c1)CC1CCC(C(=O)O)CC1 (stereo not given)	9.8	0.0	11.1	0.3	.	.
COc1ccc(C(CNc2nnnn2-c2ccccc2)N2CCOCC2)cc1 (stereo not given)	0.8	0.5	51.3*	0.0	3.4	-0.3
CCN1CCN(CCOCCOc2ccccc2)CC1	12.3	-0.7	53.8*	-0.3	4.3	11.1
CC(=O)Nc1ccc(-c2cn3c4c(sc3n2)CCCC4)cc1	-35.8	-0.1	-0.6	0.0	.	.
C=CCn1c(SCC(=O)Nc2cccc(C)c2)nnc1-c1ccccc1O	12.6	0.7	5.5	0.0	.	.
O=C(Nc1nc(-c2nc3ccccc3s2)cs1)C1=COCCO1	-8.5	2.2	-11.9	0.0	.	.
c1ccc(-c2csc3ncnc(NCc4ccccn4)c23)cc1	13.1	-0.4	-2.2	0.2	.	.
CCN(CC)c1nc(NCCCN2CCCC2=O)nc(NCCc2ccc(OC)cc2)n1	5.8	-0.6	-4.4	0.0	.	.
CCSc1nnc(NC(=O)c2cc(S(=O)(=O)N3CCCCC3)ccc2Cl)s1	-6.8	-1.0	56.7*	0.3	12.0	16.1
O=C(NCCn1cnc(-c2ccccc2)cc1=O)c1cc(=O)c2ccccc2o1	-2.3	0.1	4.1	0.2	.	.
CCOC(=O)CN1CC23C=CC(O2)C(C(=O)NC(C)c2cccs2)C3C1=O (stereo not given)	-1.4	1.3	7.0	-0.1	.	.
Cc1ccc(C)c2c1CC(C)(C)NC2=S	0.0	-1.0	70.5*	-0.2	7.5	14.6
Cc1ccc(NC(=O)CSc2nnc(NC(=O)c3ccccc3[N+](=O)[O-])s2)cc1	-31.8	-3.9	-16.6	0.0	.	.
Cc1cc(C(=O)N2CCC(Oc3ccc(C(=O)NCCc4ccccc4)cc3)CC2)no1	9.3	-0.4	2.0	-0.1	.	.
Cc1cccc(CCNc2c(-c3ccccc3)c(=O)c2=O)c1	12.8	1.4	2.3	0.7	.	.
O=C(CNCCN1CCCCC1)Nc1ccc(N2CCCCC2)cc1	-7.6	0.2	94.2*	0.0	16.9	20.5
O=S(=O)(c1ccc(F)cc1)N1CCN(Cc2c(F)cccc2F)CC1	8.6	0.3	77.3*	0.2	16.1	-2.7
O=C(C1CCN(Cc2cccc(O)c2)CC1)N1CCN(c2ccccc2F)CC1	3.7	0.2	76.5*	0.7	-9.1	-8.3
COCCCNS(=O)(=O)c1ccc(OC)c(I)c1	-1.9	-1.0	3.6	-0.1	.	.
COc1cccc(CN2CCN(Cc3cccs3)C(CCO)C2)c1 (stereo not given)	-5.2	0.2	-3.2	-0.1	.	.
COc1ccccc1CN1CCN(Cc2cccnc2)CC1	-2.6	0.7	83.9*	-0.1	9.6	17.9
CC(C)c1cccc(OCCOCCNC(C)(C)C)c1	13.6	2.3	67.0*	-0.1	14.6	12.4
COc1ccc(-c2cc(O)c3c(C)oc(C)c3c(=O)c2)cc1	4.3	0.4	0.7	-0.3	.	.
